Data published in PubChem BioAssay (NCATS).
Results filed as inconclusive are left out. Where a call stands in place of a potency, no number is given. Calls of active or inactive are those of the source. Calls come from the whole dose curve.

Assay: Primary qHTS for inhibitors of MERS-S pseudo-typed particle cell entry (AID 1479149); note: nearly all actives have a fitted effect of over 60% in size; note: potency is the fitted concentration of half-maximal effect
Conditions: MERS-S pseudotyped particle entry, luciferase; series mostly up to 57.1 µM

Structure (SMILES)	Potency
CCN1CCCC(OC(=O)C(c2ccccc2)c2ccccc2)C1 (stereo unspecified)	inactive
CC(C)(C)NCC(O)COc1cccc2c1CCC(=O)N2 (stereo unspecified)	inactive
CC1=C(C)C(=O)C(C(CCCCCC(=O)O)c2ccccc2)=C(C)C1=O (stereo unspecified)	inactive
CCOC(=O)c1ccc(NC(=O)CN2CCCCC2)cc1	inactive
O=C1OC2(c3ccc(O)cc3Oc3cc(O)ccc32)c2ccccc21	inactive
Cc1cc(O)c(C(C)C)cc1Cl	inactive
CNC(=O)Oc1ccc2c(c1)[C@]1(C)CCN(C)[C@@H]1N2C	inactive
C[N+](C)(C)CCOC(=O)CCC(=O)OCC[N+](C)(C)C	inactive
Cc1ccc(=O)n(-c2ccccc2)c1	inactive
COc1ccc2c(c1)c(CC(=O)OCC(=O)O)c(C)n2C(=O)c1ccc(Cl)cc1	inactive
O=C(CCCN1CCN(c2ccccn2)CC1)c1ccc(F)cc1	inactive
N[C@H]1CN(c2c(F)cc3c(=O)c(C(=O)O)cn(C4C[C@@H]4F)c3c2Cl)CC12CC2 (stereo partly specified)	inactive
CCCCC(=O)O[C@]1(C(=O)CO)[C@@H](C)C[C@H]2[C@@H]3CCC4=CC(=O)C=C[C@]4(C)[C@@]3(F)[C@@H](O)C[C@@]21C	inactive
CCC1Nc2cc(Cl)c(S(N)(=O)=O)cc2S(=O)(=O)N1 (stereo unspecified)	inactive
O=C1c2cccc(O)c2C(=O)c2c(O)cccc21	inactive
CN(Cc1ccc(C(C)(C)C)cc1)Cc1cccc2ccccc12	inactive
COC(=O)Nc1nc2ccc(S(=O)c3ccccc3)cc2[nH]1 (stereo unspecified)	inactive
CCCNC(C)(C)COC(=O)c1ccccc1	inactive

Structure (SMILES)	Potency
Cn1cnc2c1c(=O)[nH]c(=O)n2C	inactive
CCCCOc1ccc(OCCCN2CCOCC2)cc1	inactive
C[C@]12CC[C@@H]3c4ccc(O)cc4CC[C@H]3[C@@H]1CC[C@@H]2OC(=O)CCC1CCCC1	inactive
Cc1ccc(Nc2c(F)cccc2Cl)c(CC(=O)O)c1	inactive
C[C@H]1O[C@@H](O[C@H]2CC[C@@]3(C)[C@H](CC[C@@H]4[C@@H]3C[C@@H](O)[C@]3(C)[C@@H](C5=CC(=O)OC5)CC[C@]43O)C2)C[C@H](O)[C@@H]1O[C@H]1C[C@H](O)[C@H](O[C@H]2C[C@H](O)[C@H](O[C@@H]3O[C@H](CO)[C@@H](O)[C@H](O)[C@H]3O)[C@@H](C)O2)[C@@H](C)O1	inactive
CCCCCCCCCCCCCCCC[n+]1ccccc1	7.08 µM (active)
CCOC(=O)c1cccc(N)c1	inactive
CC(O)COc1ccccc1 (stereo unspecified)	inactive
CC[N+]1(CC)CCC(=C(c2ccccc2)c2ccccc2)C1C (stereo unspecified)	inactive
CN(C)CCN(Cc1cccs1)c1ccccn1	inactive
CCC(=O)O[C@]1(C(=O)COC)[C@@H](C)C[C@H]2[C@@H]3CCC4=CC(=O)C=C[C@]4(C)C3(F)[C@@H](O)C[C@@]21C (stereo partly specified)	inactive
CCCCOc1ccc(CC(=O)NO)cc1	inactive
C#C[C@]1(O)CC[C@H]2[C@@H]3CCC4=CC(=O)CC[C@@H]4[C@H]3CC[C@@]21C	inactive
CC(=O)Oc1ccc(C(c2ccc(OC(C)=O)cc2)c2ccccn2)cc1	inactive
C[C@H](N)[C@H](O)c1cccc(O)c1	inactive
NCC1CCC(C(=O)Oc2ccc(CCC(=O)O)cc2)CC1 (stereo unspecified)	inactive
O=C(O)CCC(=O)c1ccc(-c2ccccc2)cc1	inactive

Assay: Primary qHTS for Vero E6 cytotoxicity: counterscreen for inhibitors of SARS-S pseudo-typed particle cell entry (AID 1479150)
Conditions: cell viability; series mostly up to 57.1 µM

Structure (SMILES)	Potency
CCN1CCCC(OC(=O)C(c2ccccc2)c2ccccc2)C1 (stereo unspecified)	inactive
CC(C)(C)NCC(O)COc1cccc2c1CCC(=O)N2 (stereo unspecified)	inactive
CC1=C(C)C(=O)C(C(CCCCCC(=O)O)c2ccccc2)=C(C)C1=O (stereo unspecified)	inactive
CCOC(=O)c1ccc(NC(=O)CN2CCCCC2)cc1	inactive
O=C1OC2(c3ccc(O)cc3Oc3cc(O)ccc32)c2ccccc21	inactive
Cc1cc(O)c(C(C)C)cc1Cl	inactive
CNC(=O)Oc1ccc2c(c1)[C@]1(C)CCN(C)[C@@H]1N2C	inactive
C[N+](C)(C)CCOC(=O)CCC(=O)OCC[N+](C)(C)C	inactive
Cc1ccc(=O)n(-c2ccccc2)c1	inactive
COc1ccc2c(c1)c(CC(=O)OCC(=O)O)c(C)n2C(=O)c1ccc(Cl)cc1	inactive
O=C(CCCN1CCN(c2ccccn2)CC1)c1ccc(F)cc1	inactive
N[C@H]1CN(c2c(F)cc3c(=O)c(C(=O)O)cn(C4C[C@@H]4F)c3c2Cl)CC12CC2 (stereo partly specified)	inactive
CCCCC(=O)O[C@]1(C(=O)CO)[C@@H](C)C[C@H]2[C@@H]3CCC4=CC(=O)C=C[C@]4(C)[C@@]3(F)[C@@H](O)C[C@@]21C	inactive
CCC1Nc2cc(Cl)c(S(N)(=O)=O)cc2S(=O)(=O)N1 (stereo unspecified)	inactive
O=C1c2cccc(O)c2C(=O)c2c(O)cccc21	inactive
CN(Cc1ccc(C(C)(C)C)cc1)Cc1cccc2ccccc12	inactive

Structure (SMILES)	Potency
CCCNC(C)(C)COC(=O)c1ccccc1	inactive
Cn1cnc2c1c(=O)[nH]c(=O)n2C	inactive
CCCCOc1ccc(OCCCN2CCOCC2)cc1	inactive
C[C@]12CC[C@@H]3c4ccc(O)cc4CC[C@H]3[C@@H]1CC[C@@H]2OC(=O)CCC1CCCC1	inactive
Cc1ccc(Nc2c(F)cccc2Cl)c(CC(=O)O)c1	inactive
CCOC(=O)c1cccc(N)c1	inactive
CC(O)COc1ccccc1 (stereo unspecified)	inactive
CC[N+]1(CC)CCC(=C(c2ccccc2)c2ccccc2)C1C (stereo unspecified)	inactive
CN(C)CCN(Cc1cccs1)c1ccccn1	inactive
CCC(=O)O[C@]1(C(=O)COC)[C@@H](C)C[C@H]2[C@@H]3CCC4=CC(=O)C=C[C@]4(C)C3(F)[C@@H](O)C[C@@]21C (stereo partly specified)	inactive
CCCCOc1ccc(CC(=O)NO)cc1	inactive
C#C[C@]1(O)CC[C@H]2[C@@H]3CCC4=CC(=O)CC[C@@H]4[C@H]3CC[C@@]21C	inactive
C[C@H](N)[C@H](O)c1cccc(O)c1	inactive
NCC1CCC(C(=O)Oc2ccc(CCC(=O)O)cc2)CC1 (stereo unspecified)	inactive
O=C(O)CCC(=O)c1ccc(-c2ccccc2)cc1	inactive
